Records with an inconclusive call do not appear. Calls of active or inactive are those of the source. Unless noted, the call rests on the fitted dose curve; in most records, active means well fitted cell-killing curve with a large enough effect; inconclusive means small, poorly fitted or top-dose-only effect, or effect the other way; inactive means flat fitted curve, though single readings scatter.
What was measured:
OV90 = experiment: Primary qHTS to identify gynecologic anti-cancer compounds using libraries of approved drugs and bioactive compounds (AID 1345084); conditions: Gynecologic cancer cell panel viability, ATPlite luminescence, 48 h; series mostly up to 57.5 µM; further: on the % scale 0 is the no-effect control and ±100 the full control effect; nearly all actives have a fitted effect of over 55% in size
In short: (§1)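 Luminescence from the ATPlite ATP-monitoring reagent indicates viable cell number; lower signal means cytotoxicity. Cells received compound 16 h after seeding and were exposed for 48 h across five concentrations.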

SKOV3 = experiment: as above; conditions: Gynecologic cancer cell panel viability, ATPlite luminescence, 48 h; series mostly up to 57.5 µM
In short: as §1

Tov-21-G = experiment: as above; conditions: Gynecologic cancer cell panel viability, ATPlite luminescence, 48 h; series mostly up to 57.5 µM
In short: as §1

Tov112D = experiment: as above; conditions: Gynecologic cancer cell panel viability, ATPlite luminescence, 48 h; series mostly up to 57.5 µM
In short: as §1

PA-1 = experiment: as above; conditions: Gynecologic cancer cell panel viability, ATPlite luminescence, 48 h; series mostly up to 57.5 µM
In short: as §1

[1] = target: Nuclear receptor subfamily 1 group I member 2 (Rattus norvegicus) (UniProt Q9R1A7); experiment: qHTS assay for small molecule activators of the rat pregnane X receptor (rPXR) signaling pathway (AID 651751; call rule not given here; further: 0% is about no effect); conditions: rPXR reporter cells, luciferase (One-Glo), 24 h
[2] = qHTS assay for small molecule activators of the human pregnane X receptor (PXR) signaling pathway (AID 720659; call rule not given here; further: 0% is about no effect)

Sequence of Nuclear receptor subfamily 1 group I member 2 (Rattus norvegicus) (Q9R1A7 whole entry, looked up): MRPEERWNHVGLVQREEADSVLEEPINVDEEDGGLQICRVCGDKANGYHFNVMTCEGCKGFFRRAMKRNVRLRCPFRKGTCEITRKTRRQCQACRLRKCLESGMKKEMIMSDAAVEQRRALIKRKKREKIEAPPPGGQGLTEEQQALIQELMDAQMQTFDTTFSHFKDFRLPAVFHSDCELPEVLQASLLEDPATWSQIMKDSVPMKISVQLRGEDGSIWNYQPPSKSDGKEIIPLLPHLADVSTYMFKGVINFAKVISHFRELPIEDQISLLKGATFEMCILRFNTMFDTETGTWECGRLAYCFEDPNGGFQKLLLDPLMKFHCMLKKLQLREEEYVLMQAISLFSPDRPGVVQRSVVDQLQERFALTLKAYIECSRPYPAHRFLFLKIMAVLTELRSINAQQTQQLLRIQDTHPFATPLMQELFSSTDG

CNc1nc(C)nc(N[C@H]2CCC[C@@H](C(=O)NCc3ccc(C#N)cc3C(F)(F)F)C2)n1
inactive: Potency (OV90) | Potency (SKOV3) | Potency (Tov-21-G) | Potency (Tov112D)

COc1ccc(C(=O)CC(=O)O)c2c1C=CC(C)(C)O2
inactive: Potency (OV90) | Potency (PA-1) | Potency (Tov-21-G) | Potency (Tov112D)

C[C@@]1(O)[C@H](O)[C@@H](CO)O[C@H]1n1cnc2c(=O)[nH]c(N)nc21
inactive: Potency (OV90) | Potency (PA-1) | Potency (Tov-21-G) | Potency (Tov112D)

C=C1C(OC(C)=O)[C@@]23CCC4[C@](C)(C(=O)O)CCC[C@@]4(C)[C@]2(O)CC[C@H]1C3 (some centres undefined)
inactive: Potency (OV90) | Potency (PA-1) | Potency (Tov-21-G) | Potency (Tov112D)

Cc1cc(Cn2cnc3c2CC(C(=O)O)N(C(=O)C(c2ccccc2)c2ccccc2)C3)ccc1N(C)C (centres undefined)
inactive: Potency (OV90) | Potency (PA-1) | Potency (Tov-21-G) | Potency (Tov112D)

C=C1C2CCC3C(CCC4[C@@]3(C)CCC[C@@]4(C)C(=O)O)(C2)[C@@H]1OC(=O)/C(C)=C\C (some centres undefined)
inactive: Potency (OV90) | Potency (SKOV3)

COc1ccc(CCC(=O)c2c(O)cc(O[C@@H]3O[C@H](CO)[C@@H](O)[C@H](O)[C@H]3O[C@@H]3O[C@@H](C)[C@H](O)[C@@H](O)[C@H]3O)cc2O)cc1O
inactive: max response [1] -0.0245% | outcome [2]

Source: PubChem BioAssay (NCATS)
